According to PubChem BioAssay:
Active and inactive are the calls of the source. Unless noted, how the calls were made is not given here.

Assays:
[1] = A549 cell viability effects, profiling panel, calcein-AM fluorescence, 48 h, basal (AID 1162); conditions: higher = more signal; further: test concentration not given here
[2] = adipocyte viability effects, profiling panel, cell-based, 3T3-L1 adipocytes, calcein-AM fluorescence, 48 h, basal (AID 1163); conditions: 3T3-L1 adipocytes viability, higher = more signal; further: test concentration not given here
[3] = HepG2 cell viability effects, profiling panel, calcein-AM fluorescence, 48 h, basal (AID 1164); conditions: higher = more signal; further: test concentration not given here
[4] = MM1S cell viability effects, profiling panel, calcein-AM fluorescence, 48 h, basal (AID 1165); conditions: higher = more signal;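 further: viability of MM1S multiple myeloma cells under basal unstimulated conditions; test concentration not given here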
[5] = basal RPMI8226 viability, no added stimulus, profiling panel, cell-based, calcein-AM fluorescence, 48 h, PK04 Diversity Set (AID 1166); conditions: RPMI8226 myeloma viability, higher = more signal;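 further: cells grown under basal conditions without added stimulus; test concentration not given here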
[6] = basal HepG2 mitochondrial membrane potential changes, profiling panel, cell-based, JC-1 fluorescence, 24 h, 100 nL compound (AID 1167); conditions: higher = more signal; further: test concentration not given here
[7] = basal 3T3-L1 adipocyte mitochondrial potential changes, profiling panel, cell-based, JC-1 fluorescence, 3T3-L1 adipocytes, 24 h, 100 nL compound (AID 1168); conditions: JC-1 mitochondrial fluorescence, higher = more signal, called active from +8 up or from −8 down; further: test concentration not given here
[8] = basal RPMI8226 mitochondrial membrane potential changes, profiling panel, cell-based, JC-1 fluorescence, 24 h, 100 nL compound (AID 1169); conditions: RPMI8226 myeloma, JC-1 mitochondrial potential fluorescence, higher = more signal; further: test concentration not given here
[9] = basal MM1S mitochondrial membrane potential changes, profiling panel, cell-based, JC-1 fluorescence, 24 h, 100 nL compound (AID 1170); conditions: higher = more signal; further: test concentration not given here
[10] = A549 lung cancer cell viability effects, profiling panel, resazurin fluorescence, 24 h, PK04 Diversity Set (AID 1171); conditions: higher = more signal, called active from +8 up or from −8 down; further: test concentration not given here
[11] = HepG2 liver cancer cell viability effects, profiling panel, resazurin fluorescence, 24 h, PK04 Diversity Set (AID 1172); conditions: higher = more signal; further: test concentration not given here
[12] = basal S. cerevisiae growth modulation, no modifier, primary screen, OD600, strain BY4716, 24 h, basal condition (AID 1173); conditions: OD600, 24 h, higher = more signal, called active from +8 up or from −8 down
[13] = MM1S myeloma cell viability, profiling panel, resazurin fluorescence, basal, 24 h, PK04 Diversity Set (AID 1174); conditions: higher = more signal, called active from +8 up or from −8 down;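 further: MM1S multiple myeloma cell line; test concentration not given here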
[14] = molecular target: Dihydroorotate dehydrogenase (quinone), mitochondrial (Plasmodium falciparum (isolate 3D7)) (UniProt Q08210); test: PfDHODH enzyme inhibitors, primary screen, biochemical, C-terminal His tag, absorbance 600 nm (AID 1175); conditions: DCIP absorbance 600 nm, higher = more signal, called active from +8 up or from −8 down;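 further: recombinant parasite enzyme with a five histidine tag at its C terminus; test concentration not given here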
[15] = P. aeruginosa biofilm formation inhibitors, primary screen, strain PAO1, LB-PBS medium, absorbance 600 nm (AID 1176); further: test concentration not given here; conditions: P. aeruginosa PAO1 growth/biofilm, A600, 12 h; higher = more signal
[16] = S. cerevisiae RM11-1a growth modifiers, primary screen, strain RM11-1a, OD600, basal, 24 h (AID 1177); conditions: OD600, 24 h, higher = more signal, called active from +8 up or from −8 down;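 further: cultures grown under basal conditions with no added stressor; test concentration not given here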
[17] = E. coli acrAB mutant growth effects, primary screen, E. coli filamentation inducers, strain DRC39, OD650, 24 h (AID 1178); conditions: higher = more signal, called active from +8 up or from −8 down;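 further: growth measured as culture turbidity by optical density at 650 nm; test concentration not given here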
[18] = E. coli acrAB mutant growth effects, primary screen, E. coli filamentation inducers, strain DRC39, OD650, 48 h (AID 1179);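 further: screen aims at cell division blockers that make cells filament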; conditions: E. coli DRC39 delta-acrAB growth, higher = more signal, called active from +8 up or from −8 down
[19] = RPMI8226 myeloma cell viability, profiling panel, resazurin fluorescence, basal, 24 h, PK04 Diversity Set (AID 1180); conditions: higher = more signal;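 further: RPMI8826 multiple myeloma cell line at 5000 cells per well; test concentration not given here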
[20] = molecular target: E3 ubiquitin-protein ligase XIAP (Homo sapiens) (UniProt P98170); test: XIAP binders, primary screen, biophysical, small-molecule microarray, fluorescence 635 nm (AID 1181); conditions: small-molecule microarray binding, higher = more signal;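 further: score merges 667 nm emission and signal to noise over triplicate slides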
Sequence of E3 ubiquitin-protein ligase XIAP (Homo sapiens) (P98170 whole entry, looked up): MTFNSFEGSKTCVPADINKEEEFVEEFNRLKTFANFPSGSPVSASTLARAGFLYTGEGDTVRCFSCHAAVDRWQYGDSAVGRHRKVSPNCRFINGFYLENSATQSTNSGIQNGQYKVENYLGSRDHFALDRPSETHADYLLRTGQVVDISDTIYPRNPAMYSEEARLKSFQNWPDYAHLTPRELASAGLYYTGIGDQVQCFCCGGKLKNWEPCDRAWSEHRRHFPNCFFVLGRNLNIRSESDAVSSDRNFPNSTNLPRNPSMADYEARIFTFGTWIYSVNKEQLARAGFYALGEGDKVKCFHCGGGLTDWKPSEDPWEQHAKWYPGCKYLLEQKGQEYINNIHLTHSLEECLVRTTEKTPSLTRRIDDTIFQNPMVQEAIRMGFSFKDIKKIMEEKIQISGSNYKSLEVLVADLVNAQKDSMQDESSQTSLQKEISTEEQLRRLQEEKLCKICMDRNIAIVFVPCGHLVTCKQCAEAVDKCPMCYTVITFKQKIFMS

Sequence of Dihydroorotate dehydrogenase (quinone), mitochondrial (Plasmodium falciparum (isolate 3D7)) (Q08210 whole entry, looked up): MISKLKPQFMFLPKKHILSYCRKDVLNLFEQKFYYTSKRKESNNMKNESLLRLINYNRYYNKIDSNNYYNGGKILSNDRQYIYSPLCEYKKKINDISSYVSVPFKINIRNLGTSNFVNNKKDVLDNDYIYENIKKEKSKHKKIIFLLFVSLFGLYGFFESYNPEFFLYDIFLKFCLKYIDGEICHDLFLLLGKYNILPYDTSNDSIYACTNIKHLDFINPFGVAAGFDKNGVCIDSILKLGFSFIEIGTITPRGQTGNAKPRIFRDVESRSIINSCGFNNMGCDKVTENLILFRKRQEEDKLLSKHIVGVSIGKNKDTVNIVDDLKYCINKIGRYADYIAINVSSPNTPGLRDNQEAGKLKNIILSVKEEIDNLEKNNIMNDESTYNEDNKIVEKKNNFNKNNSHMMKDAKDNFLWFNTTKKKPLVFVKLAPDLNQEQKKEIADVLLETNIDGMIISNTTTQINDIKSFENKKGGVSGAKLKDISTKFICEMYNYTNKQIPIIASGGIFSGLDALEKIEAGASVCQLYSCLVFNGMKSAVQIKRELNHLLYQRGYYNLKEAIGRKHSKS

Compound | z-score [1] | z-score [2] | z-score [3] | z-score [4] | z-score [5] | z-score [6] | z-score [7] | z-score [8] | z-score [9] | z-score [10] | z-score [11] | z-score [12] | z-score [13] | composite z-score [14] | z-score [15] | z-score [16] | z-score [17] | z-score [18] | z-score [19] | composite z-score [20]
C=CCC(OC(C)=O)[C@@H]1[C@@H](N(Cc2cc3ccccc3o2)C(=O)c2ccc(-c3ccccc3)cc2)c2cc(OCCCO)ccc2N1C(=O)Cc1ccc2ccccc2c1 (stereo not given in full) | 0.809 | 0.778 | 1.48 | 0.372 | -0.0122 | 1.64 | -0.211 (inactive) | -0.0273 | 0.293 | 0.483 (inactive) | -0.795 | 0.692 (inactive) | 0.548 (inactive) | 0.22 (inactive) | 0.0793 (inactive) | 0.854 (inactive) | 1.15 (inactive) | 0.682 (inactive) | 1.13 | -0.239
CN(C)CCCCCCNC(=O)[C@@H]1C[C@@H]2C(=O)NCC(=O)N2[C@@H]1c1cccc(OCCO)c1 | -0.129 | -0.215 | -0.225 | 0.0864 | 1.45 | -0.305 | -0.0086 (inactive) | -0.12 | -0.659 | -0.427 (inactive) | -0.358 | -0.531 (inactive) | -0.578 (inactive) | -1.08 (inactive) | 0.0067 (inactive) | 0.536 (inactive) | 0.757 (inactive) | 0.614 (inactive) | -1.12 | 0.0043
COc1ccc([Si](C)(C)[C@H]2[C@H](CCO)O[C@@]3(C(=O)N(Cc4ccccc4)c4ccc(N5C(=O)COc6ccccc65)cc43)[C@@H]2C)cc1 | -0.831 | 0.281 | -3.01 | -3 | -3.25 | -0.111 | 1.46 (inactive) | -0.855 | -1.47 | -1.74 (inactive) | -0.981 | 0.0662 (inactive) | -2.72 (inactive) | 0.0861 (inactive) | 1.31 (inactive) | 3.06 (inactive) | 1.2 (inactive) | 0.433 (inactive) | -3.14 | -0.0622
Cc1ccc(N2C(=O)c3ccccc3[C@@H](C(=O)NCC(C)C)[C@@H]2c2ccc(CO)cc2)nc1 | 0.593 | -0.136 | 0.558 | -0.0617 | 0.662 | 2.02 | 1.09 (inactive) | -0.482 | 0.133 | -0.613 (inactive) | -0.324 | 0.0089 (inactive) | 0.439 (inactive) | 0.351 (inactive) | 0.348 (inactive) | -0.746 (inactive) | 0.483 (inactive) | 0.603 (inactive) | 0.68 | -0.148
Cc1ccc(N2C(=O)c3ccccc3[C@](C)(C(=O)NCCN3CCOCC3)[C@@H]2c2ccc(CO)cc2)nc1 | -0.68 | 0.994 | -0.808 | 0.839 | -1.49 | 0.144 | -0.674 (inactive) | -0.628 | 0.0375 | 0.667 (inactive) | -0.946 | -0.574 (inactive) | 0.438 (inactive) | 0.255 (inactive) | 0.31 (inactive) | 0.548 (inactive) | -0.0943 (inactive) | -0.126 (inactive) | 0.274 | 0.086
C=CCC(OC(C)=O)[C@@H]1[C@@H](N(Cc2ccc(-c3ccccc3)cc2)C(=O)c2ccc(C)cc2)c2cc(OCCCO)ccc2N1C(=O)c1ccc2ccccc2n1 (stereo not given in full) | 3.36 | 0.389 | 1.85 | -0.68 | 1.28 | 3.31 | 0.285 (inactive) | 0.0312 | 1.96 | 1.87 (inactive) | 1.53 | -0.769 (inactive) | 1.3 (inactive) | -0.772 (inactive) | 0.833 (inactive) | -1.99 (inactive) | 2.06 (inactive) | 1.82 (inactive) | 0.924 | -0.0663
CC(C)N1C(=O)c2ccccc2[C@](C)(C(=O)NC2CC2)[C@@H]1c1ccc(CO)cc1 | -0.778 | -0.415 | 0.176 | 0.0418 | 0.27 | 1.57 | 0.343 (inactive) | 0.747 | -0.847 | 0.688 (inactive) | 0.989 | -0.708 (inactive) | 0.192 (inactive) | -0.231 (inactive) | -0.342 (inactive) | 0.382 (inactive) | 0.783 (inactive) | 1.5 (inactive) | 0.798 | -0.0536
C=C[C@@H](C)[C@@H](OC(=O)Nc1ccc(OC)cc1)c1ccc(O)c2ccccc12 | -1.24 | -0.336 | -1.63 | -2.72 | -4.29 | -3.19 | -0.425 (inactive) | -1.13 | -1.23 | -0.527 (inactive) | -1.42 | -18.5 (active) | -5.02 (inactive) | -3.79 (inactive) | 1.43 (inactive) | -22.2 (active) | 0.99 (inactive) | 0.224 (inactive) | -4.37 | -0.125
C=C(C(=O)CC[C@@H](OC(C)=O)c1ccc(OCCO)cc1)C(C)C | -0.382 | -0.0315 | 0.185 | -1.06 | 0.16 | -0.637 | -0.191 (inactive) | 0.0885 | 0.109 | -0.222 (inactive) | 0.0804 | -0.99 (inactive) | -0.522 (inactive) | -1.51 (inactive) | 1.48 (inactive) | 0.156 (inactive) | -0.248 (inactive) | -0.227 (inactive) | -0.271 | 0.612
COc1ccc(C(O)C2C=CC3C(=O)N(c4ccccc4)C(=O)C3N2Nc2ccccc2)c2ccccc12 (stereo not given) | -0.308 | -2.02 | 0.407 | -0.174 | -0.858 | -1.37 | -0.849 (inactive) | -0.86 | -0.978 | -0.301 (inactive) | -1.41 | -5.12 (inactive) | -1.42 (inactive) | 0.896 (inactive) | 1.48 (inactive) | 0.163 (inactive) | -1.05 (inactive) | -0.0025 (inactive) | -1.95 | -0.0049
Cc1ccccc1/C=C/C=O | 1.59 | -0.345 | 0.93 | -0.499 | 0.0415 | 1.65 | 1.39 (inactive) | 0.426 | -0.962 | -0.122 (inactive) | 0.779 | -1.94 (inactive) | 0.971 (inactive) | -0.464 (inactive) | -0.0902 (inactive) | -0.412 (inactive) | 1.23 (inactive) | 1.45 (inactive) | 1.36 | -0.141
CC(C)NC(=O)[C@@]1(c2ccc([N+](=O)[O-])cc2)CC(=O)N(C(C)C)[C@@H]1c1ccc(CO)cc1 | 1.19 | 0.63 | 0.959 | 0.385 | 1.38 | 0.763 | 0.481 (inactive) | -1.03 | -0.228 | -1.1 (inactive) | -0.864 | 0.347 (inactive) | -0.972 (inactive) | -1.53 (inactive) | 1.13 (inactive) | -1.58 (inactive) | 0.423 (inactive) | 1.17 (inactive) | -0.792 | -0.369
CCOC(=O)C[C@H]1[C@H](OC(=O)c2ccc(C(=O)c3ccccc3)cc2)[C@@H](NC(=O)c2ccc3ccccc3n2)c2cc(OCCCO)ccc2N1C(=O)c1ccc2ccccc2n1 | 0.602 | -0.402 | 0.674 | -0.367 | -0.0521 | 1.24 | 1.63 (inactive) | -0.0794 | 0.215 | 1.04 (inactive) | 0.44 | -0.0495 (inactive) | 0.433 (inactive) | 0.681 (inactive) | 0.808 (inactive) | 0.081 (inactive) | 0.322 (inactive) | 0.388 (inactive) | 0.416 | -0.0525
COCCCNC(=O)[C@@]1(Sc2ccc(C)cc2)CC(=O)N(Cc2ccccc2)[C@@H]1c1ccc(CO)cc1 | -0.837 | 0.0417 | -0.543 | -0.0185 | 0.381 | -0.658 | -0.265 (inactive) | 0.216 | -1.38 | 1.28 (inactive) | 0.802 | 0.0695 (inactive) | 0.495 (inactive) | -0.0163 (inactive) | 0.366 (inactive) | -0.194 (inactive) | 0.234 (inactive) | 0.127 (inactive) | 1.01 | -0.0492
CCOC(=O)C1=C[C@@H](C(C)(C)C)N(S(=O)(=O)c2ccc(C)cc2)[C@H]1c1ccc(Cl)c(Cl)c1 | -0.292 | -0.257 | -1.36 | -0.266 | -0.986 | 4.44 | -1.66 (inactive) | -0.981 | -1.33 | -2.26 (inactive) | -0.331 | 1.63 (inactive) | -1.01 (inactive) | 0.89 (inactive) | 0.546 (inactive) | 1.26 (inactive) | -0.723 (inactive) | -0.398 (inactive) | -2.92 | -0.0351
CCCC[C@H]1C[C@@H]1[C@@H]1N(P(=O)(c2ccccc2)c2ccccc2)[C@](CO)(c2ccccc2)CC12CC2 | -2.02 | -0.0661 | -1.96 | -3.23 | -4.69 | -2.28 | -0.732 (inactive) | -0.868 | -2.86 | 0.936 (inactive) | -0.544 | 0.402 (inactive) | -1.93 (inactive) | -0.152 (inactive) | 0.411 (inactive) | 1.14 (inactive) | 0.0779 (inactive) | -0.872 (inactive) | -6.02 | 0.247
CC(=O)N1Cc2ccccc2C[C@@]2(N=C(c3ccc(OCCCO)cc3)O[C@H]2c2ccccc2)C1=O | -1.09 | 0.609 | -1.31 | -2.19 | -3.36 | 1.8 | 0.234 (inactive) | -1.15 | -0.438 | -2.8 (inactive) | -1.33 | -2.24 (inactive) | -4.82 (inactive) | -0.847 (inactive) | 1.76 (inactive) | 0.372 (inactive) | 1.62 (inactive) | 1.4 (inactive) | -4.8 | 0.0651
